The list is not random: actives were taken first. Their share in the collection is about 12%.
ROMK mod: modulators of human ROMK potassium channel. P48048. Tet-inducible ROMK, thallium flux fluorescence; actives lie on both sides. B-score at 10 µM. 2% of 130,000 active;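 active means signal ratio slope over the read window, or its plate-corrected B-score, at least 3 SD from the plate mean, either direction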;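 further: B-score of the F/F0 ratio slope over 7 to 12 s after thallium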
Calpain2 inh: inhibitors of pig calpain II. purified calpain II, fluorogenic peptide substrate, 30 min. 0.37% of 220,000 active. inhibition, % at 16 µM;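 active means inhibition above about 50%, limit read from the data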
L major viab: reduces viability of Leishmania major promastigotes. 9% of 200,000 active. inhibition, % at 10 µM. resazurin fluorescence viability; in the data active means inhibition above about 50%;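 further: promastigotes grown with compound for 44 hours at 28 °C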
WT yeast gro inh: growth inhibition of WT yeast, mitochondrial fusion screen; mitochondrial fusion phenotypic screen, WT strain; inhibition, % at 10 µM; 2.1% of 190,000 active; in the data active means inhibition above about 58%; tested in S. cerevisiae
Cl transport mod: modulates chloride dependent transport by human KCC2. Q9H2X9. KCC2 cells, thallium flux FluoZin-2 fluorescence. B-score of Tl+ flux slope (higher = more flux/activation; lower = inhibition) at 10 µM. 2.2% of 190,000 active;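 active means thallium flux slope and its plate-corrected score both differing from the plate sample mean at a set confidence after two filtering rounds, in either direction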;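 further: slope of fluorescence scaled to starting intensity during 10 to 20 s after thallium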
Target sequence (Q9H2X9 whole entry, looked up): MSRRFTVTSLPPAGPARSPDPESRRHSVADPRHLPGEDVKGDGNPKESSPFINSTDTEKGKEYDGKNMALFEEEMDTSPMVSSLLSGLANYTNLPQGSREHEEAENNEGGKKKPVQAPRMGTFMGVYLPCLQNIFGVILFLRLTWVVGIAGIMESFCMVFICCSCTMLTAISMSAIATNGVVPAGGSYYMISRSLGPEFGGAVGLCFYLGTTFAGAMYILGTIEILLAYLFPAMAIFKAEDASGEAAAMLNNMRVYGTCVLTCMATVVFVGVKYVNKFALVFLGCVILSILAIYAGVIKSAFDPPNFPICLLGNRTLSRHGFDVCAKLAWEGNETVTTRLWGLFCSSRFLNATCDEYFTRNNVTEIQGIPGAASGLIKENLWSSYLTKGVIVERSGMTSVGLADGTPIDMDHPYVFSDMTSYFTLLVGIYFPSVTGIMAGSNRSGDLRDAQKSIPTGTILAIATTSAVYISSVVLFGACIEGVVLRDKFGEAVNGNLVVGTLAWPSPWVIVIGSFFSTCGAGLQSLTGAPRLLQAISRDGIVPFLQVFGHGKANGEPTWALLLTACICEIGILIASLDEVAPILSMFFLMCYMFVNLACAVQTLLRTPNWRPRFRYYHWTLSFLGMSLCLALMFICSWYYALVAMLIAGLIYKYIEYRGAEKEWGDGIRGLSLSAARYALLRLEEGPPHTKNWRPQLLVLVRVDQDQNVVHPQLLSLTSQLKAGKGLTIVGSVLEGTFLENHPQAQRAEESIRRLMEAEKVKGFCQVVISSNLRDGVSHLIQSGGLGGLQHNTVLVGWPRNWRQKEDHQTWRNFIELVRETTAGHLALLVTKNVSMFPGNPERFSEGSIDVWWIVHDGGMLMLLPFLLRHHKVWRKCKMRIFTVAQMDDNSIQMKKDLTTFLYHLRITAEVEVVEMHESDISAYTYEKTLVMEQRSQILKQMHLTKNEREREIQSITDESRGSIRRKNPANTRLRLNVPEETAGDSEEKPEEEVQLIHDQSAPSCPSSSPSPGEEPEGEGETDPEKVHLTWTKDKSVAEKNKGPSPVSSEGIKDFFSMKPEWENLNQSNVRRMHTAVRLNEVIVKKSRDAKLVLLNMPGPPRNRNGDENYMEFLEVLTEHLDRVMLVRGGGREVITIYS
* marks the source's active call; other numbers are inactive results.

CCC(C(=O)OC)(C(=O)OC)c1ccc([N+](=O)[O-])cc1 was read as ROMK mod -0.0086, Calpain2 inh 19, L major viab -12, WT yeast gro inh 3 and Cl transport mod 0.81.
Screening O=C(Cc1sc(Nc2ccccc2)nc1-c1ccccc1)NCc1ccccn1 returned ROMK mod 0.17, Calpain2 inh -11, L major viab 8, WT yeast gro inh 2 and Cl transport mod -0.023.
For C=CCOCC(O)CS(=O)(=O)Cc1ccc(Cl)cc1 (stereo not given) the results were ROMK mod -0.093, Calpain2 inh 13, L major viab 7, WT yeast gro inh -14 and Cl transport mod 0.07.
For C(=N\Nc1nc2ccccc2[nH]1)/c1ccc2c(c1)OCCO2 the results were Calpain2 inh 8 and Cl transport mod -1.6.
O=C(CCn1c(=O)c2sccc2n(CC(=O)OCc2ccccc2)c1=O)NCc1ccccc1 was read as ROMK mod -0.23, Calpain2 inh -17, L major viab -6 and WT yeast gro inh 6.
Screening O=C(c1cncc(Br)c1)N1CCc2ccccc2C1 returned ROMK mod 1.1, Calpain2 inh -12, L major viab 1, WT yeast gro inh 0 and Cl transport mod 0.14.
For COC(=O)C(=O)/C=C(\O)c1c(C)cc(C)cc1C the results were ROMK mod -0.01, Calpain2 inh -4 and Cl transport mod 0.45.
For S=C(NCc1ccco1)N1CCN(C/C=C/c2ccccc2)CC1 the results were ROMK mod 0.3, Calpain2 inh 8, L major viab 77*, WT yeast gro inh 8 and Cl transport mod -2.6.
Screening O=C1c2cccc3cccc(c23)C(=O)N1Cc1cccnc1 returned Calpain2 inh -11 and Cl transport mod -0.037.
Screening Cc1nn(C)cc1C1Nc2ccccc2C(=O)N1O (stereo not given) returned Calpain2 inh -22, L major viab -2, WT yeast gro inh -20 and Cl transport mod -0.093.
CC(O)CNc1nc2sc3c(c2c(=O)n1CCc1ccccc1)CCCCC3 (stereo not given) was read as Calpain2 inh 17, L major viab 22, WT yeast gro inh 75* and Cl transport mod -0.21.
Oc1ccc[n+](CCCCC[n+]2cccc(O)c2)c1 was read as Calpain2 inh -17 and Cl transport mod 0.24.
Screening Cc1ccc(/C=N/n2c(COc3ccccc3)n[nH]c2=S)s1 returned Calpain2 inh -8, L major viab -8, WT yeast gro inh 49 and Cl transport mod 16*.
For Cc1cccc(OCCn2c(=O)oc3ccc(C)cc32)c1 the results were ROMK mod -2.3, Calpain2 inh 29, L major viab 5, WT yeast gro inh 36 and Cl transport mod 0.16.
For NC(=O)NCCCC(NC(=O)c1ccc(C#CC2(O)CCCCC2)cc1)C(=O)O (stereo not given) the results were ROMK mod 0.44, Calpain2 inh 26, L major viab -4, WT yeast gro inh 13 and Cl transport mod -0.49.
For CC(OC(=O)c1cc(S(=O)(=O)N(C)c2ccccc2)ccc1Cl)C(=O)Nc1ccc2c(c1)OCCO2 (stereo not given) the results were Calpain2 inh -1, L major viab 65*, WT yeast gro inh 15 and Cl transport mod -1.2.
For COc1ccccc1N(Cc1ccccc1)S(=O)(=O)c1cccc(C(=O)O)c1 the results were ROMK mod 0.86, Calpain2 inh -10, L major viab -6, WT yeast gro inh -4 and Cl transport mod -1.8.
For CCc1ccc(-c2cc(C(=O)NCc3ccccn3)c3ccccc3n2)cc1 the results were ROMK mod -1.5, Calpain2 inh -63, L major viab 97*, WT yeast gro inh 15 and Cl transport mod -0.44.
Screening CC(OC(=O)c1ccc([N+](=O)[O-])s1)C(=O)Nc1ncc(Cl)cc1Cl (stereo not given) returned ROMK mod -0.62, Calpain2 inh 8, L major viab 100*, WT yeast gro inh 7 and Cl transport mod -0.56.
`S=C(NCCCN1CCOCC1)N1CCN(c2nc(-c3ccccc3)cs2)CC1` gave ROMK mod 0.24, Calpain2 inh -1, L major viab 83*, WT yeast gro inh 13 and Cl transport mod -2.5.
Screening O=C(CNc1cccc([N+](=O)[O-])c1)N/N=C/c1ccc(F)cc1 returned ROMK mod 0.12, Calpain2 inh -26, L major viab -2, WT yeast gro inh 2 and Cl transport mod 0.4.
COCCCN1C(=O)c2[nH]nc(-c3ccccc3O)c2C1c1ccc(Cl)cc1 (stereo not given) was read as ROMK mod 0.014, Calpain2 inh -36, L major viab 66*, WT yeast gro inh -5 and Cl transport mod -0.079.
